PubChem BioAssay
Activity calls are given as the source filed them.

Assays:
[1] = binders of probe aFSTL3 on microarray, primary screen, stem cell growth factor project, biochemical, small-molecule microarray, fluorescence 635/667 (AID 1064); conditions: higher = more signal;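 note: measures binding of the biotinylated anti-FSTL3 antibody to printed compounds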
[2] = binders from COS7 lysate, DM2A8 probe, primary screen, torsin A project, cell lysate, small-molecule microarray, fluorescence 635/667 (AID 1065); conditions: higher = more signal, COS7 lysate expressing mutant human TOR1A
[3] = binders of probe aFGF2 on microarray, primary screen, stem cell growth factor project, biochemical, small-molecule microarray, fluorescence 635/667 (AID 1067); conditions: higher = more signal;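 note: measures binding of biotinylated aFGF2 protein to printed compounds on slides; z-score merges feature fluorescence and signal-to-noise across triplicate slides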
[4] = binders of probe aFGF10 on microarray, primary screen, stem cell growth factor project, biochemical, small-molecule microarray, fluorescence 635/667 (AID 1071); conditions: higher = more signal;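 note: score merges 667 nm spot intensity and signal to noise from triplicate slides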
[5] = target: Neurogenic locus notch homolog protein 2 (Homo sapiens) (UniProt Q04721); experiment: Notch2 binders on small-molecule microarrays, primary screen, biochemical, small-molecule microarray, 635 nm fluorescence, stem cell growth factors (AID 1073); conditions: Notch2 binding, higher = more signal
[6] = target: Pro-neuregulin-1, membrane-bound isoform (Homo sapiens) (UniProt Q02297); experiment: NRG1 binders on small-molecule microarrays, primary screen, psychiatric disease protein project, biochemical, small-molecule microarray, fluorescence 635/667 (AID 1075); conditions: NRG1 binding, 635 nm fluorescence, higher = more signal;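 note: score combines 667 nm spot fluorescence with signal to noise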
[7] = test system: Neuregulin-1 EGF-like domain; experiment: binders of neuregulin-1 EGF-like domain, primary screen, biochemical, small-molecule microarray, 635 nm fluorescence (AID 1081); conditions: small-molecule microarray binding, higher = more signal;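 note: binding of the protein to compounds printed on small-molecule microarray slides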
[8] = FRG1 promoter luciferase signal modulators, primary screen, FRG1 inhibition for FSHD, cell-based, C2C12 myotubes, firefly/Renilla luciferase, luminescence (AID 1084); conditions: higher = more signal, called active from +8 up or from −8 down
[9] = binders of probe aFST on microarray, primary screen, stem cell growth factor project, biochemical, small-molecule microarray, fluorescence 635/667 (AID 1086); conditions: higher = more signal;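 note: score merges 667 nm fluorescence with signal-to-noise of each printed compound spot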
[10] = binders of probe aHhip on microarray, primary screen, stem cell growth factor project, biochemical, small-molecule microarray, fluorescence 635/667 (AID 1087); conditions: higher = more signal;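 note: score merges spot fluorescence at 667nm with spot signal to noise ratio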
[11] = test system: PRMT1 (protein arginine N-methyltransferase 1); experiment: PRMT1 binders on small-molecule microarrays, primary screen, biochemical, small-molecule microarray, 635 nm fluorescence (AID 1088); conditions: small-molecule microarray binding, higher = more signal;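 note: binding of Prmt1 protein to compounds spotted on small-molecule microarray slides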
[12] = yeast growth modulation, basal conditions, primary screen, YJM789 clinical isolate, OD600, 24 h (AID 1089);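 note: growth of clinical yeast isolate S. cerevisiae YJM 789 seeded 1000 cells per well; test concentration not given here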; conditions: S. cerevisiae YJM789 growth, higher = more signal, called active from +8 up or from −8 down
[13] = fission yeast growth modulation, primary screen, strain 972, OD600, 24 h, no modulator (AID 1090);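 note: basal condition with compound alone and no growth modifier present; test concentration not given here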; conditions: S. pombe 972 growth, higher = more signal, called active from +8 up or from −8 down
[14] = S. cerevisiae growth modulation with rapamycin, primary screen, strain BY4716, OD600, 96 h (AID 1091); conditions: higher = more signal, called active from +8 up or from −8 down; note: test concentration not given here
[15] = target: Torsin-1A-interacting protein 2 (Homo sapiens) (UniProt Q8NFQ8); experiment: LULL1 binders on small-molecule microarray, primary screen, cell lysate, human LULL1 lysate, 635/667 nm fluorescence (AID 1092); conditions: hLULL1 lysate binding, 635 nm fluorescence, higher = more signal;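 note: probe is lysate of COS7 cells overexpressing human LULL1; score merges per-feature 667 nm fluorescence with signal-to-noise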
[16] = E. coli growth modulation, two-sided OD650, primary screen, E. coli filamentation project, strain DRC41, 24 h (AID 1093); conditions: OD650, 24 h, higher = more signal, called active from +8 up or from −8 down;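 note: MC1000 strain lacking acrAB efflux and sulA so SOS filamentation is blocked; test concentration not given here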
[17] = small-molecule microarray binders of probe aLefty2, primary screen, biochemical, biotinylated probe, 635/667 nm fluorescence (AID 1094); conditions: higher = more signal;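 note: score merges spot fluorescence near 667 nm with spot signal-to-noise ratio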
[18] = test system: Noggin (protein binding on small-molecule microarray); experiment: Noggin binders on small-molecule microarray, primary screen, biochemical, 635/667 nm fluorescence (AID 1095); conditions: 635 nm fluorescence, higher = more signal;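 note: score merges 667 nm feature fluorescence with signal to noise over triplicate slides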
[19] = target: Neurogenic locus notch homolog protein 3 (Homo sapiens) (UniProt Q9UM47); experiment: NOTCH3 binders on small-molecule microarray, primary screen, biochemical, 635/667 nm fluorescence (AID 1096); conditions: NOTCH3 binding, 635 nm fluorescence, higher = more signal
[20] = small-molecule microarray binders of probe aEGFR, primary screen, biochemical, biotinylated probe, 635/667 nm fluorescence (AID 1097); conditions: higher = more signal;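 note: probe is a biotinylated anti-EGFR antibody binding compounds printed on slides; score combines fluorescence near 667 nm and signal to noise of each spot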

Neurogenic locus notch homolog protein 2 (Homo sapiens), sequence (Q04721 whole entry, looked up, canonical isoform): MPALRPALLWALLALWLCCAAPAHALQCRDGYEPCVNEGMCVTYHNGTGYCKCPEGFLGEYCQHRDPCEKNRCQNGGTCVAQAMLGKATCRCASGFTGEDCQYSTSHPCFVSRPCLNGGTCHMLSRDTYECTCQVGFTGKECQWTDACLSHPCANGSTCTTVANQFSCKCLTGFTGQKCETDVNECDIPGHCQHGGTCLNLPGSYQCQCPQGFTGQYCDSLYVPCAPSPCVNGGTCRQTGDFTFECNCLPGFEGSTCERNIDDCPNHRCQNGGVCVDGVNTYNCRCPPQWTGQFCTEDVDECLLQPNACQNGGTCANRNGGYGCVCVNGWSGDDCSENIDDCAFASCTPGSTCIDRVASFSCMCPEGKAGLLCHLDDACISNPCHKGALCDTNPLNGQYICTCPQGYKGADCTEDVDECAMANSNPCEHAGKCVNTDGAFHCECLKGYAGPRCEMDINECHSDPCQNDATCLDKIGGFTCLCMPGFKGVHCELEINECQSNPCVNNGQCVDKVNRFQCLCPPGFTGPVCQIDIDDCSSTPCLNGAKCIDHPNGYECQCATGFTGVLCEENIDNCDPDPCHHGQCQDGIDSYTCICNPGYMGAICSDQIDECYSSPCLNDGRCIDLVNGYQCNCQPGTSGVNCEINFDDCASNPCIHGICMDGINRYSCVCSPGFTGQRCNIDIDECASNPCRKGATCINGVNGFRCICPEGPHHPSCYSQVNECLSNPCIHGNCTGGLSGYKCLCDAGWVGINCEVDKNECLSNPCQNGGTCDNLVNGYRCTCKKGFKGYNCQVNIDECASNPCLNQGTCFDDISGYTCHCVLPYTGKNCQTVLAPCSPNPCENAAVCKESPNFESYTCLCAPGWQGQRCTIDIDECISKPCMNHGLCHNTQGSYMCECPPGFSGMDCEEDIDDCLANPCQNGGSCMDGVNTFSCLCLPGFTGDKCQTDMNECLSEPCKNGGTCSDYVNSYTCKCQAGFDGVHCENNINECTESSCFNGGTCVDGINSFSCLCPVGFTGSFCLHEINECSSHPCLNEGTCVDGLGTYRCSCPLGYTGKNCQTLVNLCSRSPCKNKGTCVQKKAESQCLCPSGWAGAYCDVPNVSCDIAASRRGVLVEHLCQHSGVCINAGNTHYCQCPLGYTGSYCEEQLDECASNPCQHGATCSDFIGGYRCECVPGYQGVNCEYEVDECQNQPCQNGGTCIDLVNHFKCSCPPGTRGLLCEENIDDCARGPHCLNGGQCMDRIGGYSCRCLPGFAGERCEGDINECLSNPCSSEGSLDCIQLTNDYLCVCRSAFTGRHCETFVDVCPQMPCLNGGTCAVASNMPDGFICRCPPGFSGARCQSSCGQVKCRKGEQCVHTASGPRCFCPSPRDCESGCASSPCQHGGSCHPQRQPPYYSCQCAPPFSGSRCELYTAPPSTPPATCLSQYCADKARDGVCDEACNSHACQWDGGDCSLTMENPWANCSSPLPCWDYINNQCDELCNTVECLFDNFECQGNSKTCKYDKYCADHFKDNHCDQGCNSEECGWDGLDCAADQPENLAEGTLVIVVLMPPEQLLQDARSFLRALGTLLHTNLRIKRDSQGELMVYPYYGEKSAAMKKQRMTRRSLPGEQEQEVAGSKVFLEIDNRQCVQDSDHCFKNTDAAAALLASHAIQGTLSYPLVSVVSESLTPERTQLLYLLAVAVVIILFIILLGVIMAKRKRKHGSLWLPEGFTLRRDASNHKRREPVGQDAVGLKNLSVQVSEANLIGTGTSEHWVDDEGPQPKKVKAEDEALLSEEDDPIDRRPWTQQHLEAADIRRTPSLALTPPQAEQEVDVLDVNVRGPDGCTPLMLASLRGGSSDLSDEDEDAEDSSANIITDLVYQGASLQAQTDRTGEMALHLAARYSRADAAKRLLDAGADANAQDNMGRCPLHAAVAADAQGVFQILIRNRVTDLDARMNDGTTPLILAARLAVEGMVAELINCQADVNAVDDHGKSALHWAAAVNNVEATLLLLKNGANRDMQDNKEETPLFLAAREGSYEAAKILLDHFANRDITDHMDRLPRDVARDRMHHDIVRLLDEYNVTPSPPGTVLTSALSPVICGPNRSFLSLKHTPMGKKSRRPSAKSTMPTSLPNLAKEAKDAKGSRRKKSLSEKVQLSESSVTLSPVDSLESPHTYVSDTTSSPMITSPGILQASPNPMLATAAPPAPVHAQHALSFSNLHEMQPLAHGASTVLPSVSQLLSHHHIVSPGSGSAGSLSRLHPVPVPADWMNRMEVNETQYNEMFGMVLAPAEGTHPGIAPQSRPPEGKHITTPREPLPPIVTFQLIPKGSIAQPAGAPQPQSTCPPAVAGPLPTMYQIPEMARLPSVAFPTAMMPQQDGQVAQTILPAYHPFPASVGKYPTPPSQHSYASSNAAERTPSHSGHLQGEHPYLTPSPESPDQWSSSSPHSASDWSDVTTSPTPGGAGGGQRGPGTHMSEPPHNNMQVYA
Neurogenic locus notch homolog protein 3 (Homo sapiens), sequence (Q9UM47 whole entry, looked up): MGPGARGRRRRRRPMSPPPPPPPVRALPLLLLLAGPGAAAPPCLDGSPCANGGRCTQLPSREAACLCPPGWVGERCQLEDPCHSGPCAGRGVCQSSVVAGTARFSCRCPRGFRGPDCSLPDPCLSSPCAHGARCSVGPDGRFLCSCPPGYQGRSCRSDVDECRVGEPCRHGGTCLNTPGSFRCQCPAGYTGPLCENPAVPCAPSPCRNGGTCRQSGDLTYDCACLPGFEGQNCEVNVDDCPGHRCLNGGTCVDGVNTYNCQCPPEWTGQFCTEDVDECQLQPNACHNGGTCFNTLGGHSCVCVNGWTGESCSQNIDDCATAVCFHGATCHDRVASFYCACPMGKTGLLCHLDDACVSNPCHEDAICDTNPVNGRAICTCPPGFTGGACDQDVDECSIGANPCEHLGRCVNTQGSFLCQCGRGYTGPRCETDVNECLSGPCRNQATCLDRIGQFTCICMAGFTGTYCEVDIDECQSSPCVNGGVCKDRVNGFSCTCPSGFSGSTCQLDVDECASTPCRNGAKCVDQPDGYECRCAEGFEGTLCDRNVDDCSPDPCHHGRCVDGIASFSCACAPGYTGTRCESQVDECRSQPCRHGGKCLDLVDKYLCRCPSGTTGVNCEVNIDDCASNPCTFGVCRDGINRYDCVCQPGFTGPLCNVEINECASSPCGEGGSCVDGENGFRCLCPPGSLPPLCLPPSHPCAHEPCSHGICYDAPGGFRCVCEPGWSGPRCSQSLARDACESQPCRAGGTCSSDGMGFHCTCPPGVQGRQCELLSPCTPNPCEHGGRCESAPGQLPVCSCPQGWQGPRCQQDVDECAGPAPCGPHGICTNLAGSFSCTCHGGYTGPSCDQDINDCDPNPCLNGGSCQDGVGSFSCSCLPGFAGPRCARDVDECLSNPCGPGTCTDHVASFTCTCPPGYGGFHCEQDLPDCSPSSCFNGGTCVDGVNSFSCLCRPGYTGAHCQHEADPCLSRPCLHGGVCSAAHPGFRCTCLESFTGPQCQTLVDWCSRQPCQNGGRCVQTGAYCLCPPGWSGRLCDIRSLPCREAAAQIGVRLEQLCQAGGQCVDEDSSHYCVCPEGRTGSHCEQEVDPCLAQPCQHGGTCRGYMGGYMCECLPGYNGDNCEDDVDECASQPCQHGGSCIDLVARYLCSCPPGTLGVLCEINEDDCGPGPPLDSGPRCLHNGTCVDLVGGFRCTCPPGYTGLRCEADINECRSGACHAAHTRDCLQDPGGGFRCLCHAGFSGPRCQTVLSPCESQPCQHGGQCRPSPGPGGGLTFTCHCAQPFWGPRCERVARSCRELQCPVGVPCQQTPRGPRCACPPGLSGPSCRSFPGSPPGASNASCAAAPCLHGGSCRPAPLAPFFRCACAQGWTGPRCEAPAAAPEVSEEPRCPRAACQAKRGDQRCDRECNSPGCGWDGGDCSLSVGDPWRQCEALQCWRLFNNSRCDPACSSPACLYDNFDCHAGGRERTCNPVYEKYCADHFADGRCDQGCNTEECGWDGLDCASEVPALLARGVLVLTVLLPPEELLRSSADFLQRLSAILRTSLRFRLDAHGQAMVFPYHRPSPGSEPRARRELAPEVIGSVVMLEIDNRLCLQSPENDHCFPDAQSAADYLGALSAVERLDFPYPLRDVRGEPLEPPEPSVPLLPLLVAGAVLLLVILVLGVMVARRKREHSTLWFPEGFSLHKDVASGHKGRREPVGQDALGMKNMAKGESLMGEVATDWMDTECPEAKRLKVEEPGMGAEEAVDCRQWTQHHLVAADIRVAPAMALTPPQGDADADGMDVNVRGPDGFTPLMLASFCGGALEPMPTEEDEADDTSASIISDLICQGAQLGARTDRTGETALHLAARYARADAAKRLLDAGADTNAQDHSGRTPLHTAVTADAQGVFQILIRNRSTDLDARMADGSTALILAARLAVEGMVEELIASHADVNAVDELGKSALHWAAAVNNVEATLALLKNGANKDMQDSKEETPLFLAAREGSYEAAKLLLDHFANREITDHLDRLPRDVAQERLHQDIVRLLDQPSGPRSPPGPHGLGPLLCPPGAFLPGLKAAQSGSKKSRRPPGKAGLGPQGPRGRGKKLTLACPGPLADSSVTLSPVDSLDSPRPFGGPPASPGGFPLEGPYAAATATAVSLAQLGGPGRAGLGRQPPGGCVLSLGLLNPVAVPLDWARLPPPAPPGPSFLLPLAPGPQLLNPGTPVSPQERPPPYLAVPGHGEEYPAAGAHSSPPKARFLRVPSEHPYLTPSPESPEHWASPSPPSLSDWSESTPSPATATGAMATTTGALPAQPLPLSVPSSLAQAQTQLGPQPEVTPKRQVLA

Work on `CC(C)C[C@H]1NC(=O)[C@H](Cc2ccccc2)NC(=O)[C@@]23C(=O)N[C@@H](Cc4ccccc4)C2[C@H](C)[C@@]2(C)O[C@H]2C3/C=C/C/C=C\CNC1=O` (stereo not given in full) yielded a composite z-score [1] of -0.263, a composite z-score [2] of 0.919 and a composite z-score [3] of -0.116. The composite z-score [4] was 0.461, the composite z-score [5] was 0.777 and the composite z-score [6] was 1.03. The composite z-score [7] was 1.05, the z-score [8] was 2.48 (inactive) and the composite z-score [9] was 0.089. For the same compound, the composite z-score [10] was 0.0626, the composite z-score [11] was 1.21 and the z-score [12] was -1.12 (inactive). For the same compound, the z-score [13] was -0.667 (inactive), the z-score [14] was -0.302 (inactive) and the composite z-score [15] was 1.46. For the same compound, the z-score [16] was -1.03 (inactive), the composite z-score [17] was -0.123 and the composite z-score [18] was 0.426. It also gave a composite z-score [19] of 0.852 and a composite z-score [20] of -0.0968.

Work on `COC(=O)[C@@]1(Cc2ccccc2)[C@H]2c3cc(C(=O)N4CCCC4)n(Cc4ccc(C(F)(F)F)nc4)c3C[C@H]2CN1C(=O)c1ccccc1` yielded a composite z-score [1] of 0.356, a composite z-score [2] of 1.74 and a composite z-score [3] of 0.237. For the same compound, the composite z-score [4] was 0.747, the composite z-score [5] was 1.54 and the composite z-score [6] was 1.98. The composite z-score [7] was 1.37, the z-score [8] was 0.419 (inactive) and the composite z-score [9] was 2.11. For the same compound, the composite z-score [10] was 0.0858, the composite z-score [11] was 1.19 and the z-score [12] was -0.461 (inactive). The z-score [13] was 0.449 (inactive), the z-score [14] was 1.98 (inactive) and the composite z-score [15] was 3.64. The z-score [16] was -0.35 (inactive), the composite z-score [17] was 0.226 and the composite z-score [18] was 0.073. The composite z-score [19] was 1.03 and the composite z-score [20] was 0.265.

For `CCCCC(=C=CC[C@H](O)c1ccc(OCCO)cc1)C[C@H](O)c1ccccn1`, the composite z-score [1] was -0.199, the composite z-score [2] was 0.342 and the composite z-score [3] was -0.109. It also gave a composite z-score [4] of 0.694, a composite z-score [5] of 0.356 and a composite z-score [6] of 1.47. The composite z-score [7] was 1.14, the z-score [8] was -0.865 (inactive) and the composite z-score [9] was 0.763. The composite z-score [10] was 0.0854, the composite z-score [11] was 1.54 and the z-score [12] was 0.415 (inactive). The z-score [13] was -1.18 (inactive), the z-score [14] was -0.539 (inactive) and the composite z-score [15] was 1.72. For the same compound, the z-score [16] was 0.493 (inactive), the composite z-score [17] was -0.0094 and the composite z-score [18] was 0.266. The composite z-score [19] was 0.419 and the composite z-score [20] was 0.165.

For `C=CCC(OC(C)=O)[C@@H]1[C@@H](N(Cc2ccc(-c3cccc(C(F)(F)F)c3)o2)C(=O)Cc2ccc(OC)cc2)c2cc(OCCCO)ccc2N1C(=O)c1ccc2ccccc2n1` (stereo not given in full), the composite z-score [1] was 0.0523, the composite z-score [2] was -0.0913 and the composite z-score [3] was -0.0922. For the same compound, the composite z-score [4] was 0.745, the composite z-score [5] was -0.485 and the composite z-score [6] was -0.249. For the same compound, the composite z-score [7] was -0.433, the z-score [8] was 0.312 (inactive) and the composite z-score [9] was 0.364. For the same compound, the composite z-score [10] was -0.16, the composite z-score [11] was -0.538 and the z-score [12] was 0.195 (inactive). The z-score [13] was 0.153 (inactive), the z-score [14] was -0.44 (inactive) and the composite z-score [15] was 0.806. The z-score [16] was -0.555 (inactive), the composite z-score [17] was -0.0998 and the composite z-score [18] was -0.306. For the same compound, the composite z-score [19] was -0.412 and the composite z-score [20] was -0.0828.

`CC(C)C[C@@H]1NC(=O)C([C@@H](C)OCc2ccccc2)NC(=O)[C@@]23C(=O)N[C@@H](Cc4ccccc4)C2[C@H](C)[C@@]2(C)O[C@H]2C3/C=C/CC/C=C/CNC1=O` (stereo not given in full) gave a composite z-score [1] of -0.38, a composite z-score [2] of 0.924 and a composite z-score [3] of -0.0841. It also gave a composite z-score [4] of 0.379, a composite z-score [5] of 0.319 and a composite z-score [6] of 1.11. The composite z-score [7] was 0.979, the z-score [8] was 1.49 (inactive) and the composite z-score [9] was 0.0793. The composite z-score [10] was -0.353, the composite z-score [11] was 1.55 and the z-score [12] was -0.404 (inactive). For the same compound, the z-score [13] was -1.07 (inactive), the z-score [14] was -1.28 (inactive) and the composite z-score [15] was 1.82. The z-score [16] was 0.957 (inactive), the composite z-score [17] was -0.129 and the composite z-score [18] was 1.18. It also gave a composite z-score [19] of 0.767 and a composite z-score [20] of -0.0512.

Compound `CN1C(=O)[C@]2(CCS(=O)(=O)c3ccccc3)N=C(c3ccc(OCCCO)cc3)O[C@@H]2c2ccccc21` has a composite z-score [1] of 0.511, a composite z-score [2] of 0.485 and a composite z-score [3] of -0.0984. It also gave a composite z-score [4] of 0.255, a composite z-score [5] of 0.768 and a composite z-score [6] of 1.75. For the same compound, the composite z-score [7] was 1.41, the z-score [8] was -0.34 (inactive) and the composite z-score [9] was 0.135. The composite z-score [10] was 0.238, the composite z-score [11] was 1.54 and the z-score [12] was 0.921 (inactive). For the same compound, the z-score [13] was -0.895 (inactive), the z-score [14] was 3.62 (inactive) and the composite z-score [15] was 3.41. For the same compound, the z-score [16] was -0.532 (inactive), the composite z-score [17] was -0.0271 and the composite z-score [18] was 0.804. It also gave a composite z-score [19] of 1.12 and a composite z-score [20] of -0.168.

Work on `Cc1ccc(F)cc1S(=O)(=O)N[C@@H]1CCN(Cc2ccc3[nH]ccc3c2)C1` yielded a composite z-score [1] of -0.0434, a composite z-score [2] of 0.216 and a composite z-score [3] of -0.0717. It also gave a composite z-score [4] of 0.652, a composite z-score [5] of 0.523 and a composite z-score [6] of 0.91. The composite z-score [7] was 0.563, the z-score [8] was -3.16 (inactive) and the composite z-score [9] was 0.356. The composite z-score [10] was -0.134, the composite z-score [11] was 0.556 and the z-score [12] was -0.765 (inactive). The z-score [13] was -2.97 (inactive), the z-score [14] was -0.873 (inactive) and the composite z-score [15] was 2.31. For the same compound, the z-score [16] was -1.76 (inactive), the composite z-score [17] was -0.177 and the composite z-score [18] was 0.418. For the same compound, the composite z-score [19] was 0.933 and the composite z-score [20] was -0.0512.

Work on `C=CCC(OC(C)=O)[C@@H]1[C@@H](N(Cc2ccc(-c3cccc(C(F)(F)F)c3)o2)C(=O)Cc2ccc(F)cc2)c2cc(OCCCO)ccc2N1C(=O)c1ccc2ccccc2c1` (stereo not given in full) yielded a composite z-score [1] of 0.196, a composite z-score [2] of 0.167 and a composite z-score [3] of -0.133. It also gave a composite z-score [4] of -0.428, a composite z-score [5] of -0.58 and a composite z-score [6] of -0.28. The composite z-score [7] was -0.0656, the z-score [8] was 0.512 (inactive) and the composite z-score [9] was 0.487. For the same compound, the composite z-score [10] was -0.0994, the composite z-score [11] was -1.22 and the z-score [12] was -0.428 (inactive). For the same compound, the z-score [13] was 0.498 (inactive), the z-score [14] was -1.2 (inactive) and the composite z-score [15] was -0.305. For the same compound, the z-score [16] was -0.381 (inactive), the composite z-score [17] was -0.0485 and the composite z-score [18] was 0.0055. The composite z-score [19] was -0.35 and the composite z-score [20] was 0.0804.

Compound `CC(C)[Si](C#CCCCC#N)(O[C@H](c1ccccc1)c1cn([C@H](C)c2ccccc2)nn1)C(C)C` has a composite z-score [1] of -0.207, a composite z-score [2] of 0.268 and a composite z-score [3] of -0.0538. It also gave a composite z-score [4] of 0.505, a composite z-score [5] of 0.792 and a composite z-score [6] of 0.816. The composite z-score [7] was 0.726, the z-score [8] was -2.24 (inactive) and the composite z-score [9] was 0.612. The composite z-score [10] was -0.214, the composite z-score [11] was 1.48 and the z-score [12] was -0.766 (inactive). For the same compound, the z-score [13] was -0.415 (inactive), the z-score [14] was -3.12 (inactive) and the composite z-score [15] was 0.76. The z-score [16] was 0.674 (inactive), the composite z-score [17] was 0.064 and the composite z-score [18] was 1.08. The composite z-score [19] was 1.1 and the composite z-score [20] was -0.152.
